Tests used:
Details in all cases: concentration: 1 μM,replicates: in singlicate; n = 1
[1] = system: CDK8
[2] = system: CDK9
[3] = system: CDKL1
[4] = system: CDKL2
[5] = system: CDKL3
[6] = system: CDKL5
[7] = system: CHEK1
[8] = system: CHEK2
[9] = system: CIT
[10] = system: CLK1
[11] = system: CLK2
[12] = system: CLK3
[13] = system: CLK4
[14] = system: CSF1R-autoinhibited
[15] = system: CSF1R
[16] = system: CSK
[17] = system: CSNK1A1L
[18] = system: CSNK1A1
[19] = system: CSNK1D
[20] = system: CSNK1E
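Note: KINOMEscan kinase panel screen.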

COc1cccc(C2=C(Nc3cccc(Cl)c3)C(=O)NC2=O)c1 [SB-341556]
%Inh [1]: 0%
%Inh [2]: 0%
%Inh [3]: 18%
%Inh [4]: 12%
%Inh [5]: 0%
%Inh [6]: 0%
%Inh [7]: 14%
%Inh [8]: 0%
%Inh [9]: 0%
%Inh [10]: 69%
%Inh [11]: 69%
%Inh [12]: 0%
%Inh [13]: 55%
%Inh [14]: 0%
%Inh [15]: 18%
%Inh [16]: 0%
%Inh [17]: 0%
%Inh [18]: 36%
%Inh [19]: 10%
%Inh [20]: 20%

CN(c1cccc(CNc2nc(Nc3ccc4c(c3)CC(=O)N4)ncc2C(F)(F)F)c1)S(C)(=O)=O
%Inh [1]: 0%
%Inh [2]: 6%
%Inh [3]: 44%
%Inh [4]: 55%
%Inh [5]: 7%
%Inh [6]: 0%
%Inh [7]: 0%
%Inh [8]: 0%
%Inh [9]: 30%
%Inh [10]: 63%
%Inh [11]: 26%
%Inh [12]: 16%
%Inh [13]: 47%
%Inh [14]: 31%
%Inh [15]: 15%
%Inh [16]: 0%
%Inh [17]: 0%
%Inh [18]: 0%
%Inh [19]: 7%
%Inh [20]: 18%

Cl.Nc1n[nH]c2cc(-c3ccccn3)ccc12 [GSK2189892]
%Inh [1]: 13%
%Inh [2]: 7%
%Inh [3]: 4%
%Inh [4]: 24%
%Inh [5]: 0%
%Inh [6]: 0%
%Inh [7]: 18%
%Inh [8]: 0%
%Inh [9]: 25%
%Inh [10]: 23%
%Inh [11]: 0%
%Inh [12]: 18%
%Inh [13]: 31%
%Inh [14]: 0%
%Inh [15]: 8%
%Inh [16]: 0%
%Inh [17]: 0%
%Inh [18]: 0%
%Inh [19]: 0%
%Inh [20]: 21%

Cc1nnc(-c2ccc3occ(-c4ccc(S(C)=O)cc4)c3n2)o1 (centres unmarked)
%Inh [1]: 0%
%Inh [2]: 0%
%Inh [3]: 24%
%Inh [4]: 0%
%Inh [5]: 0%
%Inh [6]: 0%
%Inh [7]: 0%
%Inh [8]: 1%
%Inh [9]: 0%
%Inh [10]: 0%
%Inh [11]: 19%
%Inh [12]: 0%
%Inh [13]: 0%
%Inh [14]: 0%
%Inh [15]: 1%
%Inh [16]: 0%
%Inh [17]: 6%
%Inh [18]: 0%
%Inh [19]: 0%
%Inh [20]: 0%

c1ccc(Oc2ccc(Nc3ccnc4ccc(-c5ccccn5)cc34)cc2)cc1 [GW407034]
%Inh [1]: 0%
%Inh [2]: 0%
%Inh [3]: 9%
%Inh [4]: 16%
%Inh [5]: 0%
%Inh [6]: 14%
%Inh [7]: 26%
%Inh [8]: 0%
%Inh [9]: 4%
%Inh [10]: 14%
%Inh [11]: 0%
%Inh [12]: 19%
%Inh [13]: 0%
%Inh [14]: 0%
%Inh [15]: 9%
%Inh [16]: 6%
%Inh [17]: 13%
%Inh [18]: 0%
%Inh [19]: 14%
%Inh [20]: 36%

Cn1ccc2ncnc(Oc3ccc(NC(=O)Nc4ccnc(C(F)(F)F)c4)c(Cl)c3)c21
%Inh [1]: 95.5%
%Inh [2]: 0%
%Inh [3]: 34%
%Inh [4]: 3%
%Inh [5]: 0%
%Inh [6]: 19%
%Inh [7]: 0%
%Inh [8]: 2%
%Inh [9]: 18%
%Inh [10]: 0%
%Inh [11]: 0%
%Inh [12]: 0%
%Inh [13]: 0%
%Inh [14]: 6%
%Inh [15]: 92.3%
%Inh [16]: 0%
%Inh [17]: 16%
%Inh [18]: 0%
%Inh [19]: 0%
%Inh [20]: 0%

Cc1ccc(CC(=O)N2CCc3cc(-c4cn(C)c5ncnc(N)c45)ccc32)cc1 [GSK2634758]
%Inh [1]: 83%
%Inh [2]: 0%
%Inh [3]: 8%
%Inh [4]: 0%
%Inh [5]: 0%
%Inh [6]: 0%
%Inh [7]: 1%
%Inh [8]: 17%
%Inh [9]: 19%
%Inh [10]: 13%
%Inh [11]: 0%
%Inh [12]: 0%
%Inh [13]: 0%
%Inh [14]: 21%
%Inh [15]: 79%
%Inh [16]: 100%
%Inh [17]: 14%
%Inh [18]: 0%
%Inh [19]: 16%
%Inh [20]: 66%

CC(C)c1nc(-c2cccc(NS(=O)(=O)c3ccccc3)c2)c(-c2ccnc(Nc3ccc4c(c3)CN(C)CC4)n2)s1 [GSK1649598]
%Inh [1]: 0%
%Inh [2]: 60%
%Inh [3]: 0%
%Inh [4]: 100%
%Inh [5]: 37%
%Inh [6]: 99%
%Inh [7]: 5%
%Inh [8]: 24%
%Inh [9]: 84%
%Inh [10]: 30%
%Inh [11]: 10%
%Inh [12]: 24%
%Inh [13]: 0%
%Inh [14]: 0%
%Inh [15]: 89%
%Inh [16]: 97.6%
%Inh [17]: 88%
%Inh [18]: 87%
%Inh [19]: 86%
%Inh [20]: 98.6%

Cc1ccc(Nc2ccnc(Nc3ccc4c(c3)CS(=O)(=O)C4)n2)cc1O.Cl [GW579362]
%Inh [1]: 38%
%Inh [2]: 37%
%Inh [3]: 36%
%Inh [4]: 41%
%Inh [5]: 0%
%Inh [6]: 0%
%Inh [7]: 0%
%Inh [8]: 14%
%Inh [9]: 69%
%Inh [10]: 81%
%Inh [11]: 16%
%Inh [12]: 82%
%Inh [13]: 81%
%Inh [14]: 76%
%Inh [15]: 97.5%
%Inh [16]: 48%
%Inh [17]: 8%
%Inh [18]: 0%
%Inh [19]: 3%
%Inh [20]: 21%

CC(C)S(=O)(=O)N1CCN(Cc2ccc3c(c2)nc(NC(=O)c2ccsc2)n3C[C@H](O)c2ccccc2)CC1 [GW635815]
%Inh [1]: 15%
%Inh [2]: 0%
%Inh [3]: 8%
%Inh [4]: 6%
%Inh [5]: 0%
%Inh [6]: 0%
%Inh [7]: 0%
%Inh [8]: 32%
%Inh [9]: 98.4%
%Inh [10]: 98.5%
%Inh [11]: 91.9%
%Inh [12]: 79%
%Inh [13]: 95.5%
%Inh [14]: 45%
%Inh [15]: 68%
%Inh [16]: 13%
%Inh [17]: 68%
%Inh [18]: 60%
%Inh [19]: 56%
%Inh [20]: 71%

Cn1ccc2ncnc(Oc3ccc(NC(=O)Nc4cccc(C(F)(F)F)c4)c(F)c3)c21
%Inh [1]: 100%
%Inh [2]: 24%
%Inh [3]: 62%
%Inh [4]: 45%
%Inh [5]: 7%
%Inh [6]: 0%
%Inh [7]: 0%
%Inh [8]: 1%
%Inh [9]: 78%
%Inh [10]: 13%
%Inh [11]: 9%
%Inh [12]: 4%
%Inh [13]: 0%
%Inh [14]: 0%
%Inh [15]: 99.9%
%Inh [16]: 0%
%Inh [17]: 0%
%Inh [18]: 39%
%Inh [19]: 22%
%Inh [20]: 13%

COc1cc(Nc2nccc(N3CCC(NC(=O)c4cccc(C#N)c4)C3)n2)cc(OC)c1OC (centres unmarked) [GSK1379751]
%Inh [1]: 6%
%Inh [2]: 0%
%Inh [3]: 0%
%Inh [4]: 41%
%Inh [5]: 0%
%Inh [6]: 0%
%Inh [7]: 0%
%Inh [8]: 0%
%Inh [9]: 8%
%Inh [10]: 4%
%Inh [11]: 0%
%Inh [12]: 0%
%Inh [13]: 0%
%Inh [14]: 14%
%Inh [15]: 28%
%Inh [16]: 0%
%Inh [17]: 0%
%Inh [18]: 0%
%Inh [19]: 0%
%Inh [20]: 8%

CN(c1ccccc1CNc1nc(Nc2ccc3c(c2)CC(=O)N3)ncc1C(F)(F)F)S(C)(=O)=O
%Inh [1]: 0%
%Inh [2]: 40%
%Inh [3]: 13%
%Inh [4]: 8%
%Inh [5]: 0%
%Inh [6]: 0%
%Inh [7]: 0%
%Inh [8]: 0%
%Inh [9]: 10%
%Inh [10]: 95%
%Inh [11]: 84%
%Inh [12]: 23%
%Inh [13]: 84%
%Inh [14]: 2%
%Inh [15]: 17%
%Inh [16]: 3%
%Inh [17]: 9%
%Inh [18]: 19%
%Inh [19]: 0%
%Inh [20]: 1%

CC(C(=O)NC1CCN(c2ccnc(Nc3ccc(F)cc3)n2)C1)c1ccc(Cl)cc1 (centres unmarked) [GSK1379713]
%Inh [1]: 23%
%Inh [2]: 0%
%Inh [3]: 0%
%Inh [4]: 1%
%Inh [5]: 0%
%Inh [6]: 0%
%Inh [7]: 15%
%Inh [8]: 0%
%Inh [9]: 28%
%Inh [10]: 15%
%Inh [11]: 0%
%Inh [12]: 0%
%Inh [13]: 8%
%Inh [14]: 0%
%Inh [15]: 0%
%Inh [16]: 0%
%Inh [17]: 3%
%Inh [18]: 22%
%Inh [19]: 0%
%Inh [20]: 3%

CCNCC(Cc1ccccc1)NC(=O)c1cc(Br)c(-c2ccnc3[nH]ccc23)s1.Cl.Cl (centres unmarked) [GSK1383280]
%Inh [1]: 0%
%Inh [2]: 19%
%Inh [3]: 17%
%Inh [4]: 0%
%Inh [5]: 0%
%Inh [6]: 0%
%Inh [7]: 20%
%Inh [8]: 42%
%Inh [9]: 73%
%Inh [10]: 59%
%Inh [11]: 71%
%Inh [12]: 47%
%Inh [13]: 59%
%Inh [14]: 0%
%Inh [15]: 55%
%Inh [16]: 6%
%Inh [17]: 6%
%Inh [18]: 0%
%Inh [19]: 32%
%Inh [20]: 39%

C[C@@H](Oc1cc(-n2cnc3cc(-c4ccncc4)ccc32)sc1C(N)=O)c1ccccc1Cl [GSK479719]
%Inh [1]: 12%
%Inh [2]: 4%
%Inh [3]: 21%
%Inh [4]: 33%
%Inh [5]: 0%
%Inh [6]: 0%
%Inh [7]: 4%
%Inh [8]: 0%
%Inh [9]: 24%
%Inh [10]: 73%
%Inh [11]: 28%
%Inh [12]: 5%
%Inh [13]: 68%
%Inh [14]: 0%
%Inh [15]: 29%
%Inh [16]: 0%
%Inh [17]: 15%
%Inh [18]: 0%
%Inh [19]: 17%
%Inh [20]: 8%

COc1cc2c(Nc3ccc(NC(=O)c4ccccc4)cc3)ncnc2cc1OCCCN1CCOCC1 [GSK301329]
%Inh [1]: 0%
%Inh [2]: 0%
%Inh [3]: 23%
%Inh [4]: 30%
%Inh [5]: 0%
%Inh [6]: 0%
%Inh [7]: 0%
%Inh [8]: 58%
%Inh [9]: 9%
%Inh [10]: 10%
%Inh [11]: 0%
%Inh [12]: 100%
%Inh [13]: 6%
%Inh [14]: 0%
%Inh [15]: 18%
%Inh [16]: 4%
%Inh [17]: 9%
%Inh [18]: 7%
%Inh [19]: 3%
%Inh [20]: 59%

Cn1ccc2ncnc(Oc3ccc(NC(=O)Nc4cc(C(C)(C)C)on4)c(Cl)c3)c21
%Inh [1]: 90.9%
%Inh [2]: 6%
%Inh [3]: 48%
%Inh [4]: 26%
%Inh [5]: 17%
%Inh [6]: 32%
%Inh [7]: 0%
%Inh [8]: 7%
%Inh [9]: 63%
%Inh [10]: 0%
%Inh [11]: 95.1%
%Inh [12]: 0%
%Inh [13]: 10%
%Inh [14]: 43%
%Inh [15]: 100%
%Inh [16]: 0%
%Inh [17]: 15%
%Inh [18]: 6%
%Inh [19]: 6%
%Inh [20]: 0%

Cn1cc(-c2cccc3c(N)c(C(N)=O)nnc23)cn1
%Inh [1]: 33%
%Inh [2]: 0%
%Inh [3]: 32%
%Inh [4]: 12%
%Inh [5]: 7%
%Inh [6]: 0%
%Inh [7]: 0%
%Inh [8]: 0%
%Inh [9]: 10%
%Inh [10]: 74%
%Inh [11]: 78%
%Inh [12]: 20%
%Inh [13]: 75%
%Inh [14]: 0%
%Inh [15]: 0%
%Inh [16]: 19%
%Inh [17]: 21%
%Inh [18]: 72%
%Inh [19]: 32%
%Inh [20]: 25%
